Experimental data reported in the supplement of paper PMC4466140.

These binders were tested against CaNbp2 (assay: SPOT peptide array binding signal intensity (averaged, normalized) (arbitrary units (background-subtracted, floor 0; scale differs between SH3 domains)); higher = stronger binding of the SH3 domain to the peptide).
Summary of the method: (§1)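 GST-SH3 fusions from four yeast species, purified on glutathione Sepharose, were incubated at 10 μg/ml overnight at 4°C on membranes of synthetic 15-mer peptides in which cysteines were replaced with serines. Binding signal is the normalized, background-subtracted spot intensity averaged over replicates, in domain-specific arbitrary units.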

| Binder | SPOT peptide array binding signal intensity |
| --- | --- |
| ITHRLRISIPGITGR | 454 |

The binders below were run against CaRvs167 in the same assay as above.
Summary of the method: as §1

| Binder | SPOT peptide array binding signal intensity |
| --- | --- |
| ITHRLRISIPGITGR | 636 |

Each binder was assayed against CaRvs167-3 in the same assay as above.
Summary of the method: as §1

| Binder | SPOT peptide array binding signal intensity |
| --- | --- |
| ITHRLRISIPGITGR | 2400 |

Each binder was assayed against CaSho1 in the same assay as above.
Summary of the method: as §1

| Binder | SPOT peptide array binding signal intensity |
| --- | --- |
| ITHRLRISIPGITGR | 855 |

The binders below were run against CaSla1-D1-D2 in the same assay as above.
Summary of the method: as §1

| Binder | SPOT peptide array binding signal intensity |
| --- | --- |
| ITHRLRISIPGITGR | 28 |

The binders below were run against CaSla1-D3 in the same assay as above.
Summary of the method: as §1

| Binder | SPOT peptide array binding signal intensity |
| --- | --- |
| ITHRLRISIPGITGR | 454 |

These binders were tested against ScAbp1 in the same assay as above.
Summary of the method: as §1

| Binder | SPOT peptide array binding signal intensity |
| --- | --- |
| ITHRLRISIPGITGR | 23 |

What follows are binders tested against ScBbc1 in the same assay as above.
Summary of the method: as §1

| Binder | SPOT peptide array binding signal intensity |
| --- | --- |
| ITHRLRISIPGITGR | 16.8 |

The binders below were run against ScBem1-D1 in the same assay as above.
Summary of the method: as §1

| Binder | SPOT peptide array binding signal intensity |
| --- | --- |
| ITHRLRISIPGITGR | 44.5 |

What follows are binders tested against ScBzz1-D1 in the same assay as above.
Summary of the method: as §1

| Binder | SPOT peptide array binding signal intensity |
| --- | --- |
| ITHRLRISIPGITGR | 100 |

What follows are binders tested against ScBzz1-D2 in the same assay as above.
Summary of the method: as §1

| Binder | SPOT peptide array binding signal intensity |
| --- | --- |
| ITHRLRISIPGITGR | 442 |

Each binder was assayed against ScCyk3 in the same assay as above.
Summary of the method: as §1

| Binder | SPOT peptide array binding signal intensity |
| --- | --- |
| ITHRLRISIPGITGR | 72 |

The binders below were run against ScFus1 in the same assay as above.
Summary of the method: as §1

| Binder | SPOT peptide array binding signal intensity |
| --- | --- |
| ITHRLRISIPGITGR | 2080 |

The binders below were run against ScHof1 in the same assay as above.
Summary of the method: as §1

| Binder | SPOT peptide array binding signal intensity |
| --- | --- |
| ITHRLRISIPGITGR | 2 |

Each binder was assayed against ScHse1 in the same assay as above.
Summary of the method: as §1

| Binder | SPOT peptide array binding signal intensity |
| --- | --- |
| ITHRLRISIPGITGR | 2140 |

Each binder was assayed against ScLsb1 in the same assay as above.
Summary of the method: as §1

| Binder | SPOT peptide array binding signal intensity |
| --- | --- |
| ITHRLRISIPGITGR | 33.5 |

What follows are binders tested against ScLsb2 in the same assay as above.
Summary of the method: as §1

| Binder | SPOT peptide array binding signal intensity |
| --- | --- |
| ITHRLRISIPGITGR | 22 |

These binders were tested against ScLsb3 in the same assay as above.
Summary of the method: as §1

| Binder | SPOT peptide array binding signal intensity |
| --- | --- |
| ITHRLRISIPGITGR | 282 |

What follows are binders tested against ScLsb4 in the same assay as above.
Summary of the method: as §1

| Binder | SPOT peptide array binding signal intensity |
| --- | --- |
| ITHRLRISIPGITGR | 20 |

The binders below were run against ScMyo3 in the same assay as above.
Summary of the method: as §1

| Binder | SPOT peptide array binding signal intensity |
| --- | --- |
| ITHRLRISIPGITGR | ≤ 0 |

Each binder was assayed against ScMyo5 in the same assay as above.
Summary of the method: as §1

| Binder | SPOT peptide array binding signal intensity |
| --- | --- |
| ITHRLRISIPGITGR | 1.5 |

These binders were tested against ScNbp2 in the same assay as above.
Summary of the method: as §1

| Binder | SPOT peptide array binding signal intensity |
| --- | --- |
| ITHRLRISIPGITGR | 397 |

These binders were tested against ScPex13 in the same assay as above.
Summary of the method: as §1

| Binder | SPOT peptide array binding signal intensity |
| --- | --- |
| ITHRLRISIPGITGR | 50.2 |

The binders below were run against ScRvs167 in the same assay as above.
Summary of the method: as §1

| Binder | SPOT peptide array binding signal intensity |
| --- | --- |
| ITHRLRISIPGITGR | 163 |

What follows are binders tested against ScSho1 in the same assay as above.
Summary of the method: as §1

| Binder | SPOT peptide array binding signal intensity |
| --- | --- |
| ITHRLRISIPGITGR | 2380 |

These binders were tested against ScSla1-D1-D2 in the same assay as above.
Summary of the method: as §1

| Binder | SPOT peptide array binding signal intensity |
| --- | --- |
| ITHRLRISIPGITGR | 267 |

What follows are binders tested against ScSla1-D3 in the same assay as above.
Summary of the method: as §1

| Binder | SPOT peptide array binding signal intensity |
| --- | --- |
| ITHRLRISIPGITGR | 69 |

What follows are binders tested against SpAbp1-D1 in the same assay as above.
Summary of the method: as §1

| Binder | SPOT peptide array binding signal intensity |
| --- | --- |
| ITHRLRISIPGITGR | 91.5 |

The binders below were run against SpBbc1 in the same assay as above.
Summary of the method: as §1

| Binder | SPOT peptide array binding signal intensity |
| --- | --- |
| ITHRLRISIPGITGR | 57.2 |

The binders below were run against SpBzz1-D1 in the same assay as above.
Summary of the method: as §1

| Binder | SPOT peptide array binding signal intensity |
| --- | --- |
| ITHRLRISIPGITGR | 486 |

Each binder was assayed against SpBzz1-D2 in the same assay as above.
Summary of the method: as §1

| Binder | SPOT peptide array binding signal intensity |
| --- | --- |
| ITHRLRISIPGITGR | 1 |

What follows are binders tested against SpCyk3 in the same assay as above.
Summary of the method: as §1

| Binder | SPOT peptide array binding signal intensity |
| --- | --- |
| ITHRLRISIPGITGR | 30 |

The binders below were run against SpHof1 in the same assay as above.
Summary of the method: as §1

| Binder | SPOT peptide array binding signal intensity |
| --- | --- |
| ITHRLRISIPGITGR | 272 |

The binders below were run against SpHof1-2 in the same assay as above.
Summary of the method: as §1

| Binder | SPOT peptide array binding signal intensity |
| --- | --- |
| ITHRLRISIPGITGR | 31 |

Each binder was assayed against SpHof1-3 in the same assay as above.
Summary of the method: as §1

| Binder | SPOT peptide array binding signal intensity |
| --- | --- |
| ITHRLRISIPGITGR | 461 |

The binders below were run against SpHse1 in the same assay as above.
Summary of the method: as §1

| Binder | SPOT peptide array binding signal intensity |
| --- | --- |
| ITHRLRISIPGITGR | 625 |

These binders were tested against SpLsb1 in the same assay as above.
Summary of the method: as §1

| Binder | SPOT peptide array binding signal intensity |
| --- | --- |
| ITHRLRISIPGITGR | 10.8 |

The binders below were run against SpLsb4 in the same assay as above.
Summary of the method: as §1

| Binder | SPOT peptide array binding signal intensity |
| --- | --- |
| ITHRLRISIPGITGR | 108 |

These binders were tested against SpMyo1 in the same assay as above.
Summary of the method: as §1

| Binder | SPOT peptide array binding signal intensity |
| --- | --- |
| ITHRLRISIPGITGR | 3 |

These binders were tested against SpNbp2 in the same assay as above.
Summary of the method: as §1

| Binder | SPOT peptide array binding signal intensity |
| --- | --- |
| ITHRLRISIPGITGR | 802 |

The binders below were run against SpPex13 in the same assay as above.
Summary of the method: as §1

| Binder | SPOT peptide array binding signal intensity |
| --- | --- |
| ITHRLRISIPGITGR | 124 |

Each binder was assayed against SpRvs167 in the same assay as above.
Summary of the method: as §1

| Binder | SPOT peptide array binding signal intensity |
| --- | --- |
| ITHRLRISIPGITGR | 115 |

These binders were tested against SpSla1-D1-D2 in the same assay as above.
Summary of the method: as §1

| Binder | SPOT peptide array binding signal intensity |
| --- | --- |
| ITHRLRISIPGITGR | 1 |

What follows are binders tested against SpSla1-D3 in the same assay as above.
Summary of the method: as §1

| Binder | SPOT peptide array binding signal intensity |
| --- | --- |
| ITHRLRISIPGITGR | 6.5 |
